Assay outcomes from PubChem.
Most compounds without a hit are left out; they make up all but 2.4% or so of the library.
D2 ag-1: human D2 receptor agonism in beta-arrestin assay; DiscoveRx PathHunter D2 beta-arrestin, luminescence, 90 min; 100% = 57 uM dopamine signal; 360,000 compounds, 0.084% hits; activation, % (no concentration beside the values); in the data active means activation above about 40%; inconclusive means between about 15% and that limit
Target sequence (P14416 whole entry, looked up): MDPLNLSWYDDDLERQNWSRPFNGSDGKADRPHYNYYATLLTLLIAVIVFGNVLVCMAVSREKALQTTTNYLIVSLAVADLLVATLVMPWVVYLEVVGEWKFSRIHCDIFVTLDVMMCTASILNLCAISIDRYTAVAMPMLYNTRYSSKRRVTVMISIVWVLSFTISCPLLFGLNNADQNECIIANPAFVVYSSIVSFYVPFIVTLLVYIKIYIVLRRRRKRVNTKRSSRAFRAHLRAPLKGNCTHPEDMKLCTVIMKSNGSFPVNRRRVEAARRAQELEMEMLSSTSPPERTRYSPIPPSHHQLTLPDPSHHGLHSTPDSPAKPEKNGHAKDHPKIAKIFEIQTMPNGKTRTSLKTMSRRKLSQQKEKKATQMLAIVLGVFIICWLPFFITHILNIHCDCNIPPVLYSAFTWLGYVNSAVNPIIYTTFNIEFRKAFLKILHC
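DiscoveRx PathHunter D2 beta-arrestin cells (2,100/well) attached overnight, then compound-stimulated 90 min at 37 C in HBSS/10 mM HEPES/0.1% Tween-20 buffer; beta-galactosidase complementation read by luminescence after 1 h at ambient temperature. Dopamine 57 uM final (EC100) as control.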
D2 ag-2: agonists of human D2 dopamine receptor; P14416; HEK293 T-REx D2 cells, calcium flux agonist mode; activation, % at 2 µM; 340,000 compounds, 0.53% hits; AID 485358;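 active means activation over 3 SD above normal in the single-dose calcium agonist read, cut at about 30% in these data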; further: 0% is about no effect
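Agonism scored from kinetic calcium signal (1 read/sec, 180 s) following compound pin transfer, after a 10 s baseline. Cells: HEK293 Trex line expressing inducible D2 receptor coupled to calcium, dye-loaded after overnight culture at 30 C.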
D2 PAM-1: D2 dopamine receptor (human) potentiation; P14416; HEK293 T-REx D2, calcium flux, EC20 dopamine potentiation; potentiation, % at 10 µM; 340,000 compounds, 0.34% hits; AID 485347;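 active means potentiation over 3 SD above the plate norm, cut at about 30% in these data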; further: 0% is about no effect
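Potentiation of an EC20 dopamine calcium response measured kinetically over 180 s, after a preceding 180 s compound-only read flagging agonists. Cells: inducible Hek293 Trex D2 line, 4000/well, cultured overnight at 30 C before dye loading.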
D2 antag: antagonists of human D2 dopamine receptor | P14416 | HEK293 TREx D2 cells, calcium flux, dopamine EC80 | inhibition, % at 10 µM | 340,000 compounds, 2% hits | AID 485344; in the data active means inhibition above about 30%; inactive means below that, where a call was filed; further: 0% is about no effect
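Measurement of antagonist activity uses fluorescent calcium dye in inducible HEK293 T-REx D2 cells: 10 s baseline, compound addition with 180 s read, EC80 dopamine addition with a further 180 s read.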
D2 PAM-2: human D2 receptor positive allosteric modulation | AID 624464 | P14416 | potentiation, % (test concentration not listed) | 360,000 compounds, 0.23% hits | DiscoveRx D2 beta-arrestin cells, luminescence, 90 min; 100% = 57 uM dopamine signal; in the data active means potentiation above about 50%; inconclusive means mostly about 30% to 49%
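PathHunter beta-arrestin assay in DiscoveRx D2 cells. Compounds were added with an EC20 of dopamine (50 nM final) for 90 min at 37 deg C. Luminescence was read 1 h after detection reagent, with 57 uM dopamine as the EC100 control.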
An asterisk follows results filed as active; ? = inconclusive; . = no result shown; ! = a repeat was not active.

SMILES	D2 ag-1	D2 ag-2	D2 PAM-1	D2 antag	D2 PAM-2
COc1cc(NC(=O)Nc2nc(C(N)C3CCCCC3)cs2)cc(OC)c1OC (stereo unspecified)	109.0*	.	.	.	?
CCC(C)(C)n1nnnc1C(c1ccccn1)N1CCCCC1 (stereo unspecified)	-0.4	0.4	-6.1	51.8*	-7.1
Cc1ccc(C)c(CN2C(=O)c3ccccc3Sc3ccc(C(=O)NCc4ccco4)cc32)c1	.	0.2	0.8	.	.
COc1ccc(-c2oc3ccccc3c(=O)c2OC(=O)c2ccc(C)cc2)cc1	0.6	-0.1	30.9*	5.7	11.4
CCN1CCN(Cc2ccc(OCc3ccccc3)cc2)CC1	-3.0	-1.8	31.7*	-13.0	-11.4
CCOC(=O)COc1ccc(C)cc1C(=O)c1ccn2nc(-c3ccc(F)cc3)cc2n1	.	0.8	2.1	.	.
O=C(NC1CCc2ccccc21)c1cc(COc2ccc(F)cc2F)on1 (stereo unspecified)	-2.9	1.6	19.9	2.6	-1.5
CCc1cccc(C)c1NC(=O)CSc1nnc(C)o1	-0.1	0.7	37.3*	0.2	6.1
COc1ccccc1C(=O)Nc1ccccc1C(=O)N1C(C)CCCC1C (stereo unspecified)	-3.4	-0.7	-2.3	48.3*	-5.8
O=C(NCC(c1cccnc1)N1CCN(Cc2ccccc2)CC1)C(=O)Nc1ccc(Cl)cc1 (stereo unspecified)	.	0.6	.	.	.
COc1ccccc1N(C)S(=O)(=O)c1ccc(C(=O)NCC(C)C)cc1	-0.5	-0.2	12.6	-12.9	-6.0
CCc1ccccc1NC(=O)C(=O)NCC(c1cccnc1)N1CCc2ccccc21 (stereo unspecified)	.	-0.8	3.1	.	.
COc1ccc(-c2nnc(SCC(=O)c3ccc([N+](=O)[O-])cc3)o2)cc1OC	.	-0.2	-0.2	.	.
CN(C(=O)c1ccc(COc2ccccc2Br)o1)c1ccccc1	2.9	-1.2	-15.9	44.2*	-2.0
CCOc1cc(C=NN2CCCCCC2)ccc1O	2.9	.	.	.	51.4*
O=c1oc2ccccc2cc1-c1nc2c(s1)CCc1ccccc1-2	10.5	-1.1	-9.9	8.7	?
CC(=O)c1cccc(NC(=O)c2nc3ccccc3nc2N2CCCCC2)c1	.	.	-5.7	.	.
CCS(=O)(=O)N1CC(=O)N(c2cccc(Cl)c2C)C(C)(C(=O)NC2CCCCC2)C1 (stereo unspecified)	.	0.2	-1.0	.	.
O=C(O)CC(NC(=O)Cc1ccc(Cl)cc1)c1ccco1 (stereo unspecified)	-2.1	-1.5	38.9*	-9.9	-1.8
COc1cc(/C=N/N2C(=O)CSC2=S)cc(Br)c1O	-1.4	10.6	-4.4	43.6*	-0.2
Cc1ccccc1-n1ncc(C(C)NC(=O)c2ccccc2)c1C (stereo unspecified)	2.7	-0.8	4.0	36.3*	-1.4
COC(=O)CN1C(=O)COc2ccc(Cl)cc21	-3.2	0.0	7.5	-9.2	-3.6
Cc1cccc(/C(N)=N/OC(=O)c2ccc(Br)o2)c1	?	-0.3	4.2	6.4	65.3*
CCOC(=O)C1(CCOc2ccccc2)CCN(S(=O)(=O)N(C)C)CC1	7.6	0.7	5.0	42.9*	8.6
N#C/C(=C/c1ccc(-c2ccccc2)o1)c1nc(-c2cccs2)cs1	1.6	87.2*	10.2	-16.0	2.9
SMILES	D2 ag-1	D2 ag-2	D2 PAM-1	D2 antag	D2 PAM-2
C=CCn1c(SCC(=O)Nc2ccc(OC)cc2)nc2c([nH]c3ccccc32)c1=O	0.0	1.0	11.4	33.1*	-0.2
O=C(CCCN1CCC(C(O)c2ccc(F)cc2)CC1)c1ccc(F)cc1 (stereo unspecified)	-5.0	.	.	.	-15.8
CCOC(=O)c1c(S(=O)(=O)N2CCC(C(=O)NCc3ccccc3Cl)CC2)c(C)n(C)c1C	.	-0.1	5.0	.	.
COc1cc(NC(=O)COC(=O)Cc2ccsc2)cc(OC)c1	1.4	0.8	-11.9	30.5*	-0.1
CCCc1nc2nc(C)c(NS(=O)(=O)c3ccc(CC(C)C)cc3)c(=O)n2[nH]1	6.1	-1.6	32.4*!	3.1	1.8
COc1ccc(/C(N)=N/OC(=O)c2ccc(C)c([N+](=O)[O-])c2)cc1	?	0.1	-1.2	-0.3	132.0*
Cn1c(Cn2nnc3ccccc32)nnc1SCC(N)=O	-2.7	-3.1	33.9*	6.9	-5.0
COc1ccc(N2C(=O)C(CC(=O)Nc3ccc(Cl)cc3)N(Cc3ccc4c(c3)OCO4)C2=O)cc1 (stereo unspecified)	.	1.5	-26.3	.	.
CCc1nn(Cc2cccc(F)c2)c(=O)c2cc3cc(C)ccc3n12	.	0.9	1.8	.	.
COc1ccc(C)c2sc(N(Cc3cccnc3)C(=O)C3CCCCC3)nc12	.	1.1	2.4	.	.
CC(C)(C)c1ccc2c(c1)N(CC(=O)O)C(=O)CO2	-1.4	0.2	3.9	-14.1	5.3
Cc1ccc(NC(=O)c2ccc(OCc3c(C)noc3C)cc2)cc1	.	0.0	-4.8	-0.6	.
OC(COCc1cccs1)CN1CCCCCC1 (stereo unspecified)	1.2	-0.6	29.7	-2.8	-28.3
O=C(CSc1ncc(-c2ccccc2)nn1)NCc1ccco1	-0.7	0.3	-4.4	18.0	-5.3
COc1ccccc1N1CCN(c2ncnc3c2cnn3-c2cc(Cl)ccc2C)CC1	.	0.0	11.5	.	.
CCN=C1S/C(=C\c2ccc(N3CCOCC3)cc2C)C(=O)N1CC	1.5	3.0	-7.4	-5.1	-8.0
C=CCc1ccc(OCCOCCN(C)C)c(OC)c1	-0.1	-0.4	30.7*	5.0	-26.0
CCOc1ccc(C(CC(=O)O)NC(=O)C(CC)c2ccccc2)cc1 (stereo unspecified)	4.0	0.6	-6.2	35.3*	-4.0
Cc1ccc(N(CC(=O)NCCSc2nc3ccccc3s2)S(=O)(=O)c2ccccc2)c(C)c1	0.9	0.5	5.8	55.1*	15.7
CCc1ccc(NC(=O)CSc2ccc(-c3sc(-c4ccccc4)nc3C)nn2)cc1	.	0.8	3.8	.	.
COc1cc2c(cc1Cl)/C(=C\CCN(C)C)c1ccccc1S2	-3.2	2.0	-22.4	36.5*	-49.3
COc1ccc(CNC(=S)Nc2ccc(F)c(Cl)c2)cc1	0.7	1.8	7.0	68.2*	-15.2
COCCn1c(C)cc(/C=C(\C#N)C(=O)OC(C)C(=O)Nc2ccc(NC(C)=O)cc2)c1C (stereo unspecified)	-0.2	0.0	-3.5	33.4*	1.0
O=C(COc1ccc(S(=O)(=O)N2CCCCC2)cc1)N1CCCC1	-1.7	0.3	-8.9	31.0*	-1.9
Cc1cccc(NC(=O)CSc2nnc(-c3cnccn3)n2Cc2ccco2)c1	-3.6	0.0	25.4	-11.9	-17.8
CCN(CC)c1ccc(/C=C/C(=O)C2C(=O)C=C(C)OC2=O)cc1 (stereo unspecified)	-1.3	82.8*	.	50.3*	-0.9
